According to ChEMBL document CHEMBL3433997, “St. Jude Leishmania screening dataset” (2016):

What was measured:
Assay type in all cases: functional
[1] = target: Solute carrier family 2, facilitated glucose transporter member 1 (Homo sapiens) (UniProt P11166); assay: ST_JUDE_LEISH: Cytotoxicity at 2uM final concentration against transgenic Leishmania Mexicana promastigotes LmGLUT1 that are glucose transport deficient and complemented with the human glucose transporter GLUT1. Activity is measured by DNA content using SYBR green in vitro
Solute carrier family 2, facilitated glucose transporter member 1 (Homo sapiens), sequence (P11166 whole entry): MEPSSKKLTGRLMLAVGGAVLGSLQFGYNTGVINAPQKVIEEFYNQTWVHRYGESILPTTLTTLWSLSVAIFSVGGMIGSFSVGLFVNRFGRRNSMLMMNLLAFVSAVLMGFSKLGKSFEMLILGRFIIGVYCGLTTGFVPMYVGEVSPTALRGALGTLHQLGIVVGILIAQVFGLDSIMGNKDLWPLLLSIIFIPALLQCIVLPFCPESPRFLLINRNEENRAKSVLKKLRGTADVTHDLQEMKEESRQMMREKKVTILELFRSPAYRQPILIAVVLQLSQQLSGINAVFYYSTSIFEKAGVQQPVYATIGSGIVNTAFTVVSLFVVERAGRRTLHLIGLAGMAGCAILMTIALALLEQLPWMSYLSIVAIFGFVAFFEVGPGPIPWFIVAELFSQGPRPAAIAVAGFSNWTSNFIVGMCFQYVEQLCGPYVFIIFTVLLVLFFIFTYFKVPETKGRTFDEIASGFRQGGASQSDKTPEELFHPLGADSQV

[2] = target: Hexose transporter 1 (Plasmodium falciparum) (UniProt O97467); assay: ST_JUDE_LEISH: Cytotoxicity at 2uM final concentration against transgenic Leishmania Mexicana promastigotes LmPfHT that are glucose transport deficient and complemented with the Plasmodium falciparum hexose transporter. Activity is measured by DNA content using SYBR green in vitro
[3] = target: Glucose transporter (Leishmania mexicana) (UniProt O61059); assay: ST_JUDE_LEISH: Cytotoxicity at 2uM final concentration against transgenic Leishmania Mexicana promastigotes LmGT2 that are glucose transport deficient and complemented with the L. Mexicana glucose transporter 2. Activity is measured by DNA content using SYBR green in vitro

| Compound | inhibition [1] | inhibition [2] | inhibition [3] |
| --- | --- | --- | --- |
| COc1ccc(NC(=O)CCNc2cc(C)nc(NCCc3ccccc3)n2)cc1 | 4.71% | 4.04% | 2.42% |
| COC(=O)c1cccc(NC(=O)NC2CCN(c3ccnc(Nc4ccc(F)cc4)n3)C2)c1 (centres undefined) | 2.08% | 1.14% | -0.55% |
| Cc1cc(F)ccc1[C@H]1CNCCN1C(=O)N(C)[C@@H](C)c1cc(C(F)(F)F)cc(C(F)(F)F)c1 | -0.55% | -0.16% | -2.72% |
| CN1CC[C@@H](Oc2cc(NC(=O)Nc3ccccc3Br)ccc2Cl)C1 | 4.94% | 3.71% | 2.59% |
| Cc1ccc(O)c(C(=O)c2cnc3c(c2)c(-c2ccc(F)cc2)c(C#N)c(=O)n3C)c1 | 8.51% | 4.73% | 1.51% |
| Cc1[nH]c2ccccc2c1C(=O)CSc1nn(-c2ccccc2)c(=S)s1 | 5.67% | 7.39% | 2.44% |
| CC(C)(C)c1ccc(NC(=O)c2cccc(CN3CCCN(CC4CCCCC4)CC3)c2)cc1 | 3.24% | 1.77% | 3.88% |
| Oc1ccc(CCNCCCCNCCc2ccc(Cl)cc2)cc1O | -1.52% | 1.57% | -2.55% |
| CCCN1CCN(CCCNC(=O)c2cc3c(-c4ccc(Cl)cc4)nn(C)c3s2)CC1 | 18.3% | 17.4% | 10.2% |
| Cc1cc(C(=O)Nc2ccc3c(c2)CCN3C2CCN(Cc3ccc(F)cc3Cl)C2)no1 (centres undefined) | 4.11% | 3.71% | 3.86% |
| Cc1cccc(OC(C)C(=O)Nc2cc(C(F)(F)F)ccc2N2CCOCC2)c1 (centres undefined) | 2.38% | 3.02% | 6.44% |
| CCCC1N=C(N)N=C(N)N1c1ccccc1 (centres undefined) | 2.1% | -1.28% | 0.53% |
| O=C(/C=C/c1ccc(Cl)c(Cl)c1)NCCCCCCN1CCN(C(=O)Nc2cc(Cl)nc(Cl)c2)CC1 | 2.96% | 2.93% | 2.49% |
